Experimental data reported in ChEMBL document CHEMBL1961873, “Compounds: GSK PKIS; Assays: Nanosyn kinase panel” (2012).

target: Serine/threonine-protein kinase Chk2 (Homo sapiens) (UniProt O96017); settings: at 1 µM
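Note: reported value is the mean inhibition.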

Serine/threonine-protein kinase Chk2 (Homo sapiens), sequence (O96017 whole entry): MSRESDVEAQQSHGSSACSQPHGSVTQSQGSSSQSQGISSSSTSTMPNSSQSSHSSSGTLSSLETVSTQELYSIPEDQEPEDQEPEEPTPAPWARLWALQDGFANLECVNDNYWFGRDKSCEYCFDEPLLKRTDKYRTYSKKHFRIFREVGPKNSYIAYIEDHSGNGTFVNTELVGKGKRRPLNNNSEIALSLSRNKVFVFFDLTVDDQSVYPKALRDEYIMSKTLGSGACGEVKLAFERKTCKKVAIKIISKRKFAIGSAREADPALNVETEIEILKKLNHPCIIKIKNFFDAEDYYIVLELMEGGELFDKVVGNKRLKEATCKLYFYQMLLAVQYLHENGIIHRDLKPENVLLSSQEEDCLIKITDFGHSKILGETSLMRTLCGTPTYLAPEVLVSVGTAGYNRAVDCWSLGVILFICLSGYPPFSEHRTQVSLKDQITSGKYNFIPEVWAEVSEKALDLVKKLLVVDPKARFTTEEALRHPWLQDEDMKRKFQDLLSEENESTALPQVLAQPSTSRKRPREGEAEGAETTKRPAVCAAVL

Compound	inhibition
COc1cc2ncn(-c3cc(OCCc4ccccc4)c(C(N)=O)s3)c2cc1OC	4.01%
NS(=O)(=O)c1ccc(N/N=C2\C(=O)Nc3ccc(C(=O)NCCCn4ccnc4)cc32)cc1	19%
C/C(Nc1ccc(S(N)(=O)=O)cc1)=C1/C(=O)Nc2ccccc21	14.5%
O=C1Nc2ccc(I)cc2C1=Cc1cc(Br)c(O)c(Br)c1	9.44%
CN(c1ccc(NC(=O)Nc2c(Cl)cccc2Cl)cc1)c1ccnc(Nc2cccc(CS(C)(=O)=O)c2)n1	16.8%
CN(C)CCOc1ccc(-c2cc(-c3ccc4c(c3)CCC4=NO)c(-c3ccncc3)o2)cc1	-1.56%
Cc1ccc(C(=O)NC2CCC2)cc1-c1ccc(C(=O)NCC2CC2)cc1	3.06%
COc1ccc(-c2ccc3c(NC(=O)C4CC4)n[nH]c3n2)cc1	1.92%
COc1ccc2ncn(-c3cc(O[C@H](C)c4ccccc4Cl)c(C(N)=O)s3)c2c1	1.99%
NS(=O)(=O)c1ccc(Nc2cc(-c3ccc(O)c(F)c3)n[nH]2)cc1	3.93%
COc1ccc(C2=C(N3CCc4ccccc43)C(=O)NC2=O)cc1	3.92%
COc1cc2ncn(-c3cc(OCc4cccs4)c(C(N)=O)s3)c2cc1OC	5.81%
O=C(Nc1n[nH]c2nc(-c3ccc(O)cc3)c(Br)cc12)C1CC1	4.23%
COc1cc(Nc2ncc3c(C)nc(-c4cccc(Oc5ccccc5)c4)n3n2)cc(OC)c1OC	11.6%
COc1cccc(/C=N/Nc2ncnc3c2cnn3-c2cccc(OC)c2)c1	4.99%
COc1cc(Nc2ncc(-c3ccccc3)o2)cc(OC)c1OC	1.28%
